KLK7 zymogen act = proKLK7 (human) activation, primary screen; P49862; purified proKLK7, EDANS-DABCYL substrate fluorescence; 100% is mature enzyme control, 0% vehicle; activation, % at 7 µM; 370,000 tested, 0.9% active;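 active = activation above the mean of all tested compounds plus 3 SD, computed per campaign excluding outliers beyond control limits, cut at about 13% in these data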
ADAM10 inh = ADAM10 inhibition, QFRET primary screen | O14672 | recombinant ADAM10, EDANS/DABCYL FRET peptide cleavage, 3 h | inhibition, % at 7 µM | 370,000 tested, 0.62% active | AID 720582;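 active = inhibition above a per-campaign cutoff equal to the mean of compounds falling between control-based bounds plus 3 SD, cut at about 20% in these data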;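 note: 0% = DMSO wells while the 100% control is not disclosed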
ADAM17 inh = inhibitors of human ADAM17 | P78536 | recombinant ADAM17, EDANS/DABCYL FRET peptide cleavage | inhibition, % at 6.95 µM | 370,000 tested, 0.83% active;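 active = inhibition above the mean of compounds lying between control limits plus 3 SD, set per campaign, cut at about 8.5% in these data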;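 note: 0% = DMSO-only wells as the low control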
PLC-beta3 inh = blocks human PLC-beta3 enzyme activity; Q01970; Purified PLC-beta3, fluorogenic substrate, fluorescence; inhibition, % at 12.2 µM; 370,000 tested, 0.18% active; in the data active = inhibition above about 11%;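 note: 0% = median of compound wells on plate and 100% = full blocker control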
Target sequence (Q01970 whole entry, looked up): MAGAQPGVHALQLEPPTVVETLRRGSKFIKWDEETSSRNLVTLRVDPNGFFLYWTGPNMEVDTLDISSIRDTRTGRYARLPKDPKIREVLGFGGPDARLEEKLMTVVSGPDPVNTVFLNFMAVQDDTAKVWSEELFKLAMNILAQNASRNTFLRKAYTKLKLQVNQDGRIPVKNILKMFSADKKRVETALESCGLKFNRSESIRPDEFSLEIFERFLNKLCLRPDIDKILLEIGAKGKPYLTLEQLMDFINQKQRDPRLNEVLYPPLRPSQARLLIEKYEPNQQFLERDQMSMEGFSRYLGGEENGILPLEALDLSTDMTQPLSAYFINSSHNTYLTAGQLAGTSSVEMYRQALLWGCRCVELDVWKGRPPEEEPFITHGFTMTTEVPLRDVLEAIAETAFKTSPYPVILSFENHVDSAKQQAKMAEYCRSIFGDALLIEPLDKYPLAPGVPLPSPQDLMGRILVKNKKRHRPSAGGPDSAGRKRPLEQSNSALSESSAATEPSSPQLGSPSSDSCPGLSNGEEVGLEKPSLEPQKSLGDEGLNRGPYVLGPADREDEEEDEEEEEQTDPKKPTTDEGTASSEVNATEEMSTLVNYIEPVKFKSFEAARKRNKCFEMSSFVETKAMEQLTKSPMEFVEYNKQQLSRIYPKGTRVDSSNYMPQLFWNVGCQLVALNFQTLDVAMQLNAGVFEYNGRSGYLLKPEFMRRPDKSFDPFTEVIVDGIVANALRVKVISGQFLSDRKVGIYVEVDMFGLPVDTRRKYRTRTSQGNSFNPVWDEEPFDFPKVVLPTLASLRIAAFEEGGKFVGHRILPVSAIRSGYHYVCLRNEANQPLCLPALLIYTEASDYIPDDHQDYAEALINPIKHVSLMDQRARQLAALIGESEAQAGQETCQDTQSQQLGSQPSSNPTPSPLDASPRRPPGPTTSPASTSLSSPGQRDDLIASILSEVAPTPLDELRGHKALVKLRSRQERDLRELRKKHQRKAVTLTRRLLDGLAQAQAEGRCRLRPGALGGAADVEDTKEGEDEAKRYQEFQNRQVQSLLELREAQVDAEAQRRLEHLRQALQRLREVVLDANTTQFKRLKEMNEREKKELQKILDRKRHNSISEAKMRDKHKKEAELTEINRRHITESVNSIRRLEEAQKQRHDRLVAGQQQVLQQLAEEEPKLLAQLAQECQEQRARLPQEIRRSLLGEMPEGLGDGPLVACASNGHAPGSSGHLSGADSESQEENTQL
PLC-gamma1 inh = PLC-gamma1 (human) inhibition, primary screen. P19174. purified PLC-gamma1, fluorogenic substrate, fluorescence. inhibition, % at 12.2 µM. 370,000 tested, 0.84% active. AID 720700
PLCgamma1 ctr = counter-screen for PLC-beta3 inhibitors: inhibitors of human PLC-gamma1. inhibition, % at 12.3 µM. shares compounds with PLC-gamma1 inh. 3,300 tested, 3.1% active. purified PLC-gamma1, fluorogenic substrate, fluorescence. AID 743258
PLCbeta3 conf = confirmation of human PLC-beta3 inhibitors. shares compounds with PLC-gamma1 inh. purified PLC-beta3, fluorogenic substrate fluorescence. inhibition, % at 12.3 µM. 3,300 tested, 1% active. AID 743261; in the data active = inhibition above about 11%
* = called active by the depositor; / = no result given. In the library only some 2.9% were active in any assay of this set; here they are far more common. Cut-off read from the data, not from the text of the source, unless noted: active = inhibition above about 9.5%; inactive = the rest.

SMILES	KLK7 zymogen act	ADAM10 inh	ADAM17 inh	PLC-beta3 inh	PLC-gamma1 inh	PLCgamma1 ctr	PLCbeta3 conf
Cc1cc(C)c2c(N)c(C(=O)Nc3c(C)n(C)n(-c4ccccc4)c3=O)sc2n1	2	-123	-13	-93	-63	/	/
Cc1ccc(S(=O)(=O)CCC(=O)OCC(=O)N(C)CC(=O)Nc2ccc(F)cc2)cc1	0	5	1	-6	-1	/	/
COc1cc2c(c(OC)c1OC)-c1ccc(OC)c(=O)cc1C(NC(C)=O)CC2 (stereo unspecified)	1	9	2	6	10*	-3	-3
Nn1c(=S)[nH]c2sc3c(c2c1=O)CCCC3	-1	1	-5	-13	-3	/	/
NC(Cc1ccc(C(F)(F)F)cc1)c1csc(Nc2cc(Oc3ccccc3)ncn2)n1 (stereo unspecified)	-1	-7	-1	-12	9.7*	-4	-2
O=S(=O)(N/N=C/c1ccc(F)cc1)c1ccccc1	0	0	-3	-1	1	/	/
Cc1cc(C)nc(/N=C(\NC(=O)C(C)(C)C)Nc2ccccc2)n1	-1	-4	0	-8	-2	/	/
CCc1ccccc1NC(=O)CN1CCN(C(=O)CCC(=O)N2CCC(c3ccccc3)=N2)CC1	0	5	7	-1	13*	-3	-4
CC(CC(=O)Nc1ccc(Br)cc1F)S(=O)(=O)c1ccc2c(c1)NC(=O)CO2 (stereo unspecified)	0	1	-4	-8	12*	-6	-3
O=C(NNC(=O)c1ccc(F)cc1)c1ccncc1	0	9	6	1	11*	1	-1
Cc1cc(C(=O)Nc2ccncc2)c(C)o1	0	1	-11	-3	3	/	/
CC(C)(C)c1ccc(-c2cc(N)n[nH]2)cc1	0	-10	-5	-1	0	/	/
COc1ccccc1N1CCN(C(=O)CCCn2c(=S)[nH]c3ccccc3c2=O)CC1	-1	-8	-2	1	0	/	/
CCOc1c(Cl)cc(CNCC(O)c2ccccc2)cc1OC (stereo unspecified)	0	3	2	2	11*	2	5
COc1ccccc1-c1csc(C(NC(C)=O)c2cccc(F)c2)n1 (stereo unspecified)	0	-9	-5	-8	-6	/	/
Cc1ccc(NC(=O)CCC(=O)OCC(=O)c2ccc(Oc3ccc([N+](=O)[O-])cc3)cc2)cc1C	0	6	2	5	11*	7	6
COc1ccccc1NC(=O)N(C)C[C@H]1OCc2cnnn2CCCC(=O)N([C@@H](C)CO)C[C@H]1C	-1	-16	-6	-1	2	/	/
CCOC(=O)c1c(NC(=S)N2CCN(C)CC2)sc(C)c1-c1ccccc1	0	3	2	-3	11*	-7	-4
COC(=O)C1=C(N)Oc2cc(C)n(Cc3cccnc3)c(=O)c2C1c1cccc(OC)c1OC (stereo unspecified)	-1	-6	4	9	9.7*	-6	-2
O=C1c2ccccc2C(=O)N1OCc1ccccc1[N+](=O)[O-]	0	11	3	6	13*	6	1
O=C(Nc1ccccc1)c1cc([N+](=O)[O-])ccc1NC1CCCCC1	0	0	4	9	9.8*	-1	-3
CCOC(=O)N1CCN(C(=O)C[C@@H]2C[C@@]3(C(=O)OCC)CCC=C3N(Cc3ccc4c(c3)OCO4)C2=O)CC1	0	2	1	-1	9.7*	-7	-3
O=C(NC(=S)NNC(=O)c1ccccc1O)c1ccco1	0	10	5	-6	1	/	/
O=C(CSCC(=O)N1CCOCC1)Nc1ccccc1	-1	11	6	5	11*	-8	-2
OCC1OC(n2cnc3c(=S)nc[nH]c32)CC1O (stereo unspecified)	0	-3	-8	0	10*	-3	2
SMILES	KLK7 zymogen act	ADAM10 inh	ADAM17 inh	PLC-beta3 inh	PLC-gamma1 inh	PLCgamma1 ctr	PLCbeta3 conf
O=C(c1cc(COc2ccc(-n3cncn3)cc2)on1)N1CCCC1	0	-4	3	-2	14*	1	2
CC(CCC(=O)O)C1CCC2C3CCC4CC(O)CCC4(C)C3CC(O)C12C (stereo unspecified)	0	-3	-4	3	-2	/	/
COc1ccc(CCNS(=O)(=O)c2ccc3c(c2)NC(=O)CS3)cc1OC	1	5	-2	-3	-1	/	/
COc1ccc(F)cc1Cn1nc(C(=O)O)c2ccccc2c1=O	0	6	3	1	12*	5	2
CCOC(=O)N1CCN(CCC(=O)Nc2ccc(C)cc2)CC1	0	2	-1	1	11*	0	-2
CCCc1cc(=O)oc2cc(OC(C)C(=O)NCC3CCC(C(=O)O)CC3)ccc12 (stereo unspecified)	0	-167	-46	-9	-6	/	/
O=C1NC[C@H](Cc2ccccc2)N(C[C@@H]2CCCN2C[C@H](Cc2ccccc2)N2C[C@H](Cc3ccccc3)N(CC3CCCCC3)C(=O)C2=O)C1=O	0	5	2	4	-4	/	/
Nc1[nH]c(C(=O)c2ccccc2)c(-c2ccncc2)c1C(=O)NC1CC1	1	3	0	2	10*	-6	-3
O=C(N[C@H](Cc1ccccc1)C(=O)N1CCN(c2ncccn2)CC1)[C@H]1O[C@@H](n2ccc(=O)[nH]c2=O)[C@H](O)[C@@H]1O	1	-28	-9	-3	-5	/	/
CC(C)CC(=O)Nc1c2c(nn1-c1ccc(F)cc1)CSC2	0	-1	3	12*	9	-7	-5
COc1ccc(NC(=O)CCN2CCCCCC2)cc1	0	0	-2	-1	11*	-3	-3
COc1ccc2cc3cc(C(=O)NCCc4ccc(OC)c(OC)c4)oc3nc2c1	-74	-490	-99	-72	-54	/	/
COC(=O)[C@H]1Cc2c([nH]c3ccccc23)[C@H](c2ccccc2)N1	0	-8	-2	-6	-2	/	/
CC(NC(=O)Cn1nc(C(=O)O)c2ccccc2c1=O)c1ccccc1 (stereo unspecified)	0	7	4	12*	11*	-2	1
CC(=O)c1cccc(NC(=O)NN2CCN(C)CC2)c1	0	-4	0	-3	1	/	/
CC1(C)CC(N2CCCC2)=CC(=[N+]2CCCC2)C1	0	14	-1	2	9	/	/
CC(C)CN(C(=O)c1cccc(Cl)c1)c1c(N)n(Cc2ccccc2)c(=O)[nH]c1=O	0	-17	-3	-5	-1	/	/
O=C(CCC(=O)OCc1ccc([N+](=O)[O-])cc1)Nc1ccc(F)cc1	0	2	3	10	10*	-2	1
COCCCNC(=O)C1CC(=O)N(CCc2ccc(OC)c(OC)c2)C1 (stereo unspecified)	0	5	6	3	14*	2	0
COc1ccc(S(=O)(=O)NCc2ccc(C(=O)NCCN(C)Cc3ccccc3)cc2)cc1	1	1	8	7	9.8*	-10	-2
